Reference: paper PMC4336329 (PLoS ONE, 2015)
About 14,000 (4.5%) of roughly 310,000 compounds showed an effect of 50% or more. The effect is printed as a negative number. For the sample, strong results were picked, then their nearest neighbours and some compounds at random.

biological target: human ether-à-go-go-related gene (hERG) potassium channel (human, UniProt Q12809); test: primary screen, population patch clamp on CHO cells stably expressing hERG; higher = less effect of the substance
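Further: peak tail current of the secondary pulse compared with the same well before compound.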

human ether-à-go-go-related gene (hERG) potassium channel, sequence (Q12809 whole entry, looked up): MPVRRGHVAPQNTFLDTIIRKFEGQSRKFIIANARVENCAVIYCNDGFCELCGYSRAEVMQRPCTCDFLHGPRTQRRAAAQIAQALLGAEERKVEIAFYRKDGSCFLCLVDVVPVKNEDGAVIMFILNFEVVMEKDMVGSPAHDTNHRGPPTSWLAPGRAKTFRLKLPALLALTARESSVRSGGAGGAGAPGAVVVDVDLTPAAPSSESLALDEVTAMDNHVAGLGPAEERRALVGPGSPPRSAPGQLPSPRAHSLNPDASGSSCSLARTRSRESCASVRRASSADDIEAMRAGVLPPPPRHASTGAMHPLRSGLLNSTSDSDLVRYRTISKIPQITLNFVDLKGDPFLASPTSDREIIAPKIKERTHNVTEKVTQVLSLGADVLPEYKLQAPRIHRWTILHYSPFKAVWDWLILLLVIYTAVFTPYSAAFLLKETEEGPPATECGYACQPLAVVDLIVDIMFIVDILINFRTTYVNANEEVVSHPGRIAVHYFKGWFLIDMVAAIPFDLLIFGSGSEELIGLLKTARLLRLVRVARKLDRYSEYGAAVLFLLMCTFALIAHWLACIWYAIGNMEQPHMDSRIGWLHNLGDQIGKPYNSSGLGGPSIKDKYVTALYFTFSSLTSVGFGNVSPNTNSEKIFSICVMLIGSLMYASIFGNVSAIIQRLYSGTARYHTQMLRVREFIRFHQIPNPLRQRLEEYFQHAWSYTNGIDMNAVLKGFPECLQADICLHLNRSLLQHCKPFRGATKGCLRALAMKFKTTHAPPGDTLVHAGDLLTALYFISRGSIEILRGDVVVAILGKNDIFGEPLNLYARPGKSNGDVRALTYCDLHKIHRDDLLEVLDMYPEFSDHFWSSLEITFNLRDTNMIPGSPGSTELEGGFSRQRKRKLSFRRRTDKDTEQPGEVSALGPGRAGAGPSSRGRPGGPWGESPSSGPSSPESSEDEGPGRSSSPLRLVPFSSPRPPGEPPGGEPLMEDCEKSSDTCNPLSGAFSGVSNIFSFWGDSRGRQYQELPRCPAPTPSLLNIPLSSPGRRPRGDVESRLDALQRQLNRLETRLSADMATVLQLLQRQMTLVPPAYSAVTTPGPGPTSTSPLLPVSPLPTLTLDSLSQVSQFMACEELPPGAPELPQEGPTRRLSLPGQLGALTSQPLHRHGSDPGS

Going from `COc1ccc(C2SCC(C(=O)NCc3ccc(F)cc3)N2C(C)=O)cc1` (centres unmarked) to `Cc1ccc(NC(=O)CN(C)Cc2ccc(F)cc2)c([N+](=O)[O-])c1`, the “hERG current change (%, negative = inhibition) at 10uM” value rises from -20.2% to -17.8%.

First: Nc1ccccc1SSc1ccccc1N
Second: CCC(C)(C)NC(=O)C1c2ccccc2Oc2ccccc21
The “hERG current change (%, negative = inhibition) at 10uM” value of the first is higher: 27.7% for the first, 23% for the second.

Compared with `Cc1ccc(S(=O)(=O)N2CCC(C(=O)NCCCN3CCCC3=O)CC2)cc1C`, `Cc1cc(C)c(C)c(S(=O)(=O)N2CCC(C(=O)NCCCN3CCCC3=O)CC2)c1C` is lower in “hERG current change (%, negative = inhibition) at 10uM” value: 7.98% for the first, -70% for the second.

First: CCCN1CCN(CCCNC(=O)C2CCCN(c3nc4ccc(OCC)cc4s3)C2)CC1 (centres unmarked)
Second: COc1ccc2nc(N3CCCC(C(=O)NCCCN4CCN(C)CC4)C3)sc2c1 (centres unmarked)
The “hERG current change (%, negative = inhibition) at 10uM” value of the first is lower: -56.7% for the first, 1.67% for the second.

First: CCOc1ccc2nc(N3CCC(C(=O)NCCCN4CCOCC4)CC3)sc2c1
Second: CCOc1ccc2nc(N3CCCC(C(=O)NCCCN4CCOCC4)C3)sc2c1 (centres unmarked)
The “hERG current change (%, negative = inhibition) at 10uM” value of the first is higher: -17.7% for the first, -19.6% for the second.

First: CCOc1cc2sc(N3CCC(C(=O)NCCCN4CCCC4=O)CC3)nc2cc1Br
Second: Cc1cc(C)c2nc(N3CCC(C(=O)NCCCN4CCCC4=O)CC3)sc2c1
The “hERG current change (%, negative = inhibition) at 10uM” value of the first is lower: -60.5% for the first, -25.5% for the second.

First: CCOc1ccc2nc(N3CCCC(C(=O)NCC4CCCO4)C3)sc2c1 (centres unmarked)
Second: CCOc1ccc2nc(N3CCCC(C(=O)NC4CCCC4)C3)sc2c1 (centres unmarked)
The “hERG current change (%, negative = inhibition) at 10uM” value of the first is lower: -19.1% for the first, -0.903% for the second.

First: O=C(NCCCN1CCCC1=O)C1CCN(S(=O)(=O)c2c(Cl)cccc2Cl)CC1
Second: CCOc1ccc2nc(N3CCCC(C(=O)NCCCN4CCCCC4)C3)sc2c1 (centres unmarked)
The “hERG current change (%, negative = inhibition) at 10uM” value of the first is higher: -0.379% for the first, -64.8% for the second.

Going from `COc1ccc2nc(N3CCCC(C(=O)NCCCN4C(C)CCCC4C)C3)sc2c1` (centres unmarked) to `CCOc1ccc2nc(N3CCCC(C(=O)NCCCN4C(C)CCCC4C)C3)sc2c1` (centres unmarked), the “hERG current change (%, negative = inhibition) at 10uM” value falls from -34.1% to -54.7%.

Compared with `CCOC(=O)C1=C(c2ccccc2)OC(N)=C(C#N)C1c1cccs1` (centres unmarked), `COc1cccc(C2C(C#N)=C(N)Oc3cc(C)n(Cc4ccccn4)c(=O)c32)c1OC` (centres unmarked) is higher in “hERG current change (%, negative = inhibition) at 10uM” value: 3.11% for the first, 3.7% for the second.

First: O=C(c1ccc(=O)[nH]c1)N1CCN(S(=O)(=O)c2cc(C(F)(F)F)ccc2Cl)CC1
Second: Cc1cc(C)c(C)c(S(=O)(=O)N2CCN(c3ncnc4ccccc34)CC2)c1C
The “hERG current change (%, negative = inhibition) at 10uM” value of the first is lower: -13.4% for the first, -4.67% for the second.

Going from `CSc1nc2c(c(=O)[nH]1)C(c1ccncc1)C(C(=O)OC(C)C)=C(C)N2` (centres unmarked) to `CCc1nc(SCC(=O)Nc2cc(OC)ccc2OC)c2c(C)c(C)sc2n1`, the “hERG current change (%, negative = inhibition) at 10uM” value rises from -0.441% to 3.63%.

Compared with `CCN(CC)c1ccc(NC(=O)COc2ccccc2C#N)cc1S(=O)(=O)Nc1ccc(OC)cc1`, `Cc1ccccc1S(=O)(=O)Oc1ccccc1C(=O)Oc1ccccc1` is lower in “hERG current change (%, negative = inhibition) at 10uM” value: 13% for the first, -1.26% for the second.

Going from `COc1ccc([C@@H]2[C@@H]3C(=O)N(C(C)(C)C)C(=O)[C@@H]3[C@]3(Cc4ccccc4)C(=O)N(c4ccc(C)cc4)C(=O)N23)cc1` to `Cc1ccc(S(=O)(=O)/N=C(/Nc2c(C)n(C)n(-c3ccccc3)c2=O)c2ccc(Cl)cc2)cc1`, the “hERG current change (%, negative = inhibition) at 10uM” value falls from 2.04% to -57%.

Going from `CN(Cc1ccccc1)C(=O)c1[nH]cnc1C(=O)NCC(=O)OC(C)(C)C` to `Cc1cc(C(=O)Nc2ccc(C(=O)O)cc2)c(C)o1`, the “hERG current change (%, negative = inhibition) at 10uM” value rises from 10.4% to 23.9%.

Going from `COc1ccc(/C=C2\SC(=O)N(CCNC(=O)Cc3coc4cc(C)ccc34)C2=O)cc1OC` to `Cc1ccc2occ(/C=N/NC(=O)[C@@H](N)Cc3ccccc3)c(=O)c2c1.Cl`, the “hERG current change (%, negative = inhibition) at 10uM” value falls from 4.76% to -22.5%.

Compared with `CC(C)(C)[C@@H]1CCC(=O)N(CC[C@H](Sc2ccccc2)c2ccccc2)CC1`, `Cc1cccc(N2CCN(C(=O)CC(NC(=O)c3ccccc3)c3ccccc3)CC2C)c1` (centres unmarked) is lower in “hERG current change (%, negative = inhibition) at 10uM” value: 17.1% for the first, -47.1% for the second.

First: Cc1cc(C)cc(NC(=O)COC(=O)CC2CCCC2)c1
Second: CCN(CC)CCCNC(=O)c1[nH]c(C)c(C(=O)NC2CCCCC2)c1C
The “hERG current change (%, negative = inhibition) at 10uM” value of the first is lower: -0.633% for the first, 12.9% for the second.

First: Cc1cccc(C)c1NC(=O)CN(C)C(=O)CCc1nc2sc3c(c2c(=O)[nH]1)CCCC3
Second: COc1ccc2c(c1)CCc1c(C(=O)Nc3c(C)n(C)n(-c4ccccc4)c3=O)noc1-2
The “hERG current change (%, negative = inhibition) at 10uM” value of the first is higher: 5.53% for the first, 4.63% for the second.

Going from `CCOc1ccc2nc(N3CCCC(C(=O)NCCCN4CC(C)CC(C)C4)C3)sc2c1` (centres unmarked) to `CCCCNC(=O)Nc1nnc(-c2ccc(OCC)cc2)o1`, the “hERG current change (%, negative = inhibition) at 10uM” value rises from -48.8% to 10.1%.

Going from `CC1(C)CC2CC(C)(CN2C(=O)C23CCC(C)(C(=O)C2)C3(C)C)C1` (centres unmarked) to `Cc1cccc(OC(C)C(=O)N2CCCN(C)CC2)c1C` (centres unmarked), the “hERG current change (%, negative = inhibition) at 10uM” value rises from -4.28% to 1.75%.

First: O=C(NC(=S)N1CCN(Cc2ccccc2)CC1)c1ccccc1
Second: N#Cc1ccc(CN2CCN(C(=O)CC(NC(=O)c3ccccc3)c3ccccc3)CC2)cc1 (centres unmarked)
The “hERG current change (%, negative = inhibition) at 10uM” value of the first is higher: 6.47% for the first, -81.2% for the second.

Compared with `CCn1c(C(C)NC(=O)c2cccc(C)c2)nc2ccccc21` (centres unmarked), `CC(NC(=O)c1ccccc1)c1nc2ccccc2n1Cc1ccccc1F` (centres unmarked) is higher in “hERG current change (%, negative = inhibition) at 10uM” value: -19.6% for the first, 0.996% for the second.

Compared with `CC(NC(=O)c1ccccc1)c1nc2ccccc2n1Cc1ccc(C#N)cc1` (centres unmarked), `COc1cccc(N2CCN(C(=O)CC(NC(=O)c3ccccc3)c3ccccc3)CC2)c1` (centres unmarked) is higher in “hERG current change (%, negative = inhibition) at 10uM” value: -68.6% for the first, -65% for the second.

Compared with `COc1ccc(N2CCN(C(=O)CC(NC(N)=O)c3cccc(Oc4ccccc4)c3)CC2)cc1` (centres unmarked), `CC(=O)NC(CC(=O)N1CCN(C(C)=O)CC1)c1ccccc1` (centres unmarked) is higher in “hERG current change (%, negative = inhibition) at 10uM” value: -7.97% for the first, 27% for the second.

Compared with `CCC1(C)Cc2c(sc3c2c(=O)n(-c2ccccc2)c(=O)n3C)CO1` (centres unmarked), `Cc1c(NC(=O)c2noc3c2CCc2ccccc2-3)c(=O)n(-c2ccccc2)n1C` is lower in “hERG current change (%, negative = inhibition) at 10uM” value: 5.26% for the first, -52.9% for the second.

Compared with `COc1cc2cnc(-c3ccccc3)c(-c3cc(OC)c(OC)c(OC)c3)c2cc1OC`, `COc1ccc(-c2csc(-c3cccnc3)n2)cc1C` is lower in “hERG current change (%, negative = inhibition) at 10uM” value: -0.323% for the first, -3.79% for the second.

Going from `Cn1c2ccccc2c(=O)c2ccc(C#CC3(O)CCCCC3)cc21` to `Cc1c(NC(=O)c2cc(-c3ccccc3)on2)c(=O)n(-c2ccccc2)n1C`, the “hERG current change (%, negative = inhibition) at 10uM” value falls from 1.63% to -27.7%.

First: COc1cccc(N(CC(=O)NCc2ccco2)C(=O)CCC(=O)Nc2nccs2)c1
Second: COC(=O)c1ccccc1NC(=S)NC(NC(=O)c1ccccc1[N+](=O)[O-])C(Cl)(Cl)Cl (centres unmarked)
The “hERG current change (%, negative = inhibition) at 10uM” value of the first is higher: 1.6% for the first, -1.4% for the second.

Going from `CSCCC(NS(=O)(=O)c1ccc(Cl)cc1)C(=O)OCc1c(Cl)cccc1Cl` (centres unmarked) to `Cc1c(N/C(=N/S(=O)(=O)c2ccc(Cl)cc2)c2ccccc2)c(=O)n(-c2ccccc2)n1C`, the “hERG current change (%, negative = inhibition) at 10uM” value falls from 6.45% to -20.6%.

First: COc1ccc(OC)c(C(C)NC(=S)NC2CCCCC2)c1 (centres unmarked)
Second: COc1ccc(NC(=O)CSc2nnc3n2CCCCC3)cc1
The “hERG current change (%, negative = inhibition) at 10uM” value of the first is lower: -6.58% for the first, 8.17% for the second.

Going from `Br.C=CCN1C(c2ccccc2)=CS/C1=C(\C#N)c1nnc2n1CCCCC2` to `Br.C=CCN1C(c2ccc(OCC)cc2)=CS/C1=C(\C#N)c1nnc2n1CCCCC2`, the “hERG current change (%, negative = inhibition) at 10uM” value rises from -59.2% to -37.9%.

Compared with `C=CCn1c(=O)/c(=C/c2ccc(O)cc2)s/c1=C(/C#N)c1nnc2n1CCCCC2`, `C=CCn1c(=O)/c(=C/c2ccc(F)cc2)s/c1=C(\C#N)c1nnc2n1CCCCC2` is lower in “hERG current change (%, negative = inhibition) at 10uM” value: -16.6% for the first, -59.9% for the second.

First: Br.CCOc1ccc(C2=CS/C(=C(\C#N)c3nnc4n3CCCCC4)N2CC)cc1
Second: C=CCn1c(=O)/c(=C/c2ccc(Cl)cc2)s/c1=C(/C#N)c1nnc2n1CCCCC2
The “hERG current change (%, negative = inhibition) at 10uM” value of the first is lower: -47.3% for the first, -43% for the second.

Compared with `Cc1c(NC(=O)c2cc3nc(-c4ccc(Br)cc4)cc(C(F)(F)F)n3n2)c(=O)n(-c2ccccc2)n1C`, `Cc1c(NC(=O)c2cc3nc(-c4ccc(Cl)cc4)cc(C(F)(F)F)n3n2)c(=O)n(-c2ccccc2)n1C` is lower in “hERG current change (%, negative = inhibition) at 10uM” value: -33.9% for the first, -55.3% for the second.

Compared with `Cc1c(NC(=O)c2cc(-c3ccc(Cl)cc3)on2)c(=O)n(-c2ccccc2)n1C`, `Cc1ccc(-c2cc(C(=O)Nc3c(C)n(C)n(-c4ccccc4)c3=O)no2)cc1` is higher in “hERG current change (%, negative = inhibition) at 10uM” value: -55.1% for the first, -25.3% for the second.

First: Cc1cc(NC(=O)c2noc3c2CCc2ccccc2-3)no1
Second: CS(=O)(=O)c1ccc(C(=O)NC2CCCc3ccccc32)cc1 (centres unmarked)
The “hERG current change (%, negative = inhibition) at 10uM” value of the first is lower: 11% for the first, 20% for the second.

Compared with `Cc1c(N/C(=N/S(=O)(=O)c2ccccc2)c2ccc(Cl)cc2)c(=O)n(-c2ccccc2)n1C`, `Cc1ccc(-c2cc(C(F)(F)F)n3nc(C(=O)Nc4c(C)n(C)n(-c5ccccc5)c4=O)cc3n2)cc1` is higher in “hERG current change (%, negative = inhibition) at 10uM” value: -30.7% for the first, -14.3% for the second.

Compared with `O=C(O)CC1Sc2nnc(COc3ccc(Cl)cc3)n2N=C1c1ccccc1` (centres unmarked), `CC(C)Cc1nnc(NC(=O)C2CCN(C(=O)c3ccc(Cl)cc3)CC2)s1` is lower in “hERG current change (%, negative = inhibition) at 10uM” value: 21.2% for the first, -29.2% for the second.

Compared with `CN(C)S(=O)(=O)c1cc(S(=O)(=O)N(C)C)c(Cl)cc1N`, `CCc1oc(C(=O)OC)cc1CSC(=N)N.Cl` is higher in “hERG current change (%, negative = inhibition) at 10uM” value: -8.31% for the first, 12% for the second.
